Holding throughout (assay): NCI-60 one-dose screen, 48 h (100 = growth as untreated, 0 = no growth, -100 = all killed)
What all share (settings): 10 µM unless noted

For assay [1], the system named is BT-549 breast.
Assay [2] deals with MDA-MB-435 melanoma.
For assay [3], the system named is SW-620 colon.
Assay [4] has as its system MCF7 breast.
Assay [5] relates to HCT-116 colon.
The subject of assay [6] is HCC-2998 colon.
Assay [7] concerns KM12 colon.

Structures are written as SMILES. Compounds without any hit were thinned out: in the full panel of roughly 83,000, 20% have a hit.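 For each line, cells grew in 96-well plates with the test compound present at a single concentration for 48 hours.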 Unmarked numbers belong to inactive results. Active and inactive are the calls of the source. Rule for the calls: active = growth percent below 10; inactive = the rest.

As to `CC(=O)O[C@H]1[C@H](CC#CC#CC[C@@H]2C[C@]3(C)[C@H]4CC=C5[C@H]6[C@@H](C)[C@H](C)CC[C@]6(C(=O)NCCN(CCN)CCN)CC[C@@]5(C)[C@]4(C)CC[C@H]3C(C)(C)[C@H]2OC(C)=O)C[C@]2(C)[C@H]3CC=C4[C@H]5[C@@H](C)[C@H](C)CC[C@]5(C(=O)NCCN(CCN)CCN)CC[C@@]4(C)[C@]3(C)CC[C@H]2C1(C)C`, the growth in assay [1] is 99.9%; in assay [2] it was 64.7%; in assay [3], 64%; in assay [4], -0.0516% (active); in assay [5], 75.5%; in assay [6], 72.3%. Further, the growth in assay [7] was 86.1%.

Take `Cc1ccc(NC(=O)c2[nH]c(SCCN(C)C)nc2-c2ccc(F)cc2)cc1Nc1ccc2ncn(C)c(=O)c2c1`: the growth was 85.2% in assay [1]; 44.6% in assay [2]; 51.8% in assay [3]; 70% in assay [4]; 21% in assay [5]; 49.9% in assay [6].

`COc1c(B(O)O)cccc1-c1nc2c(F)cc3n[nH]c(C)c3c2c2c1CCCC2`: the growth is 21.2% in assay [1]; 21.2% in assay [2]; 15.3% in assay [3]; 15% in assay [4]; 10.5% in assay [5]; 51.7% in assay [6]. Further, in assay [7], the growth was 20.5%.

Turning to `COc1ccc(/C=c2\c(=O)n(-c3ccccc3)c3nn4c(n23)=NNC42CCCCC2)cc1`, the growth in assay [1] was 97.3%; in assay [2], 110%; in assay [3] it was 103%; in assay [4] it was 96.6%; in assay [5], 95.8%; in assay [6] it was 107%. Moreover, the growth in assay [7] is 102%.

Take `CCc1ccc(Nc2ncnc3c2cnn3-c2cccc(Br)c2)cc1`: the growth in assay [1] is 95.8%; in assay [2], 98%; in assay [3] it was 99.6%; in assay [4] it was 102%; in assay [5], 96.1%; in assay [6], 98.1%. The growth in assay [7] was 106%.

Take `O=C(NNC(=S)Nc1ccccc1)c1ccc(Nc2ncnc3c2cnn3-c2cccc(Br)c2)cc1`: the growth in assay [1] was 104%; in assay [2], 105%; in assay [3] it was 104%; in assay [4], 103%; in assay [5] it was 98.9%; in assay [6] it was 104%. The growth in assay [7] is 107%.

For the molecule `CCOC(CN1CCN(CC(C)C(=O)c2ccccc2)CC1)c1ccccc1` (stereo not drawn), the growth is 115% in assay [1]; 102% in assay [2]; 106% in assay [3]; 80.6% in assay [4]; 109% in assay [5]; 115% in assay [6]. For the same molecule, the growth in assay [7] was 104%.

On to `COc1ccc(/C=C/C(=O)c2ccc(NC(=O)CSc3nnc(-c4ccc(OC)cc4)n3-c3ccccc3)cc2)cc1`, for which the growth in assay [1] is 99.7%; in assay [2] it was 98.3%; in assay [3] it was 102%; in assay [4], 77.1%; in assay [5], 4.27% (active); in assay [6], 104%. Moreover, the growth in assay [7] was 102%.

Take `Cc1ccc(NC(=O)Cn2nncc2CN2C(=O)CSC2=O)cc1C`: the growth in assay [1] was 98.8%; in assay [2] it was 100%; in assay [3], 99.3%; in assay [4], 92%; in assay [5], 102%; in assay [6], 92.5%. The growth in assay [7] was 105%.

Take `CCCN(CCC)CC(O)COc1ccccc1C(=O)Nc1ccccc1` (stereo not drawn): the growth in assay [1] was 87.1%; in assay [2], -21.1% (active); in assay [3] it was 36.9%; in assay [4], 79.9%; in assay [5] it was 50.6%; in assay [6] it was 79.6%. The growth in assay [7] was 48.3%.

Turning to `Clc1ccc(Nc2ncnc3c2sc2ncccc23)c(Cl)c1`, the growth was 44.6% in assay [1]; 36.3% in assay [2]; 47.9% in assay [3]; 18.4% in assay [4]; 27.6% in assay [5]; 59.6% in assay [6]. The growth in assay [7] was 50.8%.

As to `COc1ccc(-c2oc(=O)ccc2-c2cc(OC)c(OC)c(OC)c2)cc1F`, the growth was 98.5% in assay [1]; -2.61% (active) in assay [2]; 46.4% in assay [3]; 44% in assay [4]; 60.2% in assay [5]; 65% in assay [6]. Also, the growth in assay [7] was 41.6%.

For `C#CC[C@@H]1C[C@]2(C)[C@H]3CC=C4[C@H]5CC(C)(C)CC[C@]5(C(=O)NCCCCN)CC[C@@]4(C)[C@]3(C)CC[C@H]2C(C)(C)[C@H]1OC(C)=O`, the growth in assay [1] was 97.8%; in assay [2] it was -34.2% (active); in assay [3], -23.9% (active); in assay [4], 4.27% (active); in assay [5], -31% (active); in assay [6] it was 1.58% (active). The growth in assay [7] is 6.43% (active).

With `O=C(Nc1ccc(Oc2ccc(NC(=O)Nc3ccccc3Cl)cc2)cc1)Nc1ccccc1Cl`, the growth is 48.8% in assay [2]; 51.7% in assay [3]; 44.1% in assay [4]; 29.2% in assay [5]; 80.4% in assay [6]; 40.8% in assay [7].

Turning to `Cn1nc(C(F)(F)F)cc1-c1cc(Cl)c(OCc2ccc(Cl)cc2)c(-c2ccc(Cl)c(C(F)(F)F)c2)c1O`, the growth in assay [1] is -0.385% (active); in assay [2] it was 1.41% (active); in assay [3] it was 12.2%; in assay [4] it was 3.29% (active); in assay [5], -11.1% (active); in assay [6], 13.6%. The growth in assay [7] is 7.08% (active).
